Inconclusive results are not listed. Calls of active or inactive are those of the source. Calls come from the whole dose curve; as a rule, active = well fitted curve in the direction sought with a large enough effect; inconclusive = small, poorly fitted or top-dose-only effect, or another doubt; inactive = no such curve, though single readings can be large; an effect the other way counts as inactive or inconclusive.
Experiments:
[1] = biological target: Rap guanine nucleotide exchange factor 3 (Homo sapiens) (UniProt O95398); test: Confirmatory qHTS for antagonist of cAMP-regulated guanine nucleotide exchange factor 3 (EPAC1) (AID 1645880); note: nearly all actives have a fitted effect of over 55% in size; note: potency is the fitted concentration of half-maximal effect
Sequence of Rap guanine nucleotide exchange factor 3 (Homo sapiens) (O95398 whole entry, looked up): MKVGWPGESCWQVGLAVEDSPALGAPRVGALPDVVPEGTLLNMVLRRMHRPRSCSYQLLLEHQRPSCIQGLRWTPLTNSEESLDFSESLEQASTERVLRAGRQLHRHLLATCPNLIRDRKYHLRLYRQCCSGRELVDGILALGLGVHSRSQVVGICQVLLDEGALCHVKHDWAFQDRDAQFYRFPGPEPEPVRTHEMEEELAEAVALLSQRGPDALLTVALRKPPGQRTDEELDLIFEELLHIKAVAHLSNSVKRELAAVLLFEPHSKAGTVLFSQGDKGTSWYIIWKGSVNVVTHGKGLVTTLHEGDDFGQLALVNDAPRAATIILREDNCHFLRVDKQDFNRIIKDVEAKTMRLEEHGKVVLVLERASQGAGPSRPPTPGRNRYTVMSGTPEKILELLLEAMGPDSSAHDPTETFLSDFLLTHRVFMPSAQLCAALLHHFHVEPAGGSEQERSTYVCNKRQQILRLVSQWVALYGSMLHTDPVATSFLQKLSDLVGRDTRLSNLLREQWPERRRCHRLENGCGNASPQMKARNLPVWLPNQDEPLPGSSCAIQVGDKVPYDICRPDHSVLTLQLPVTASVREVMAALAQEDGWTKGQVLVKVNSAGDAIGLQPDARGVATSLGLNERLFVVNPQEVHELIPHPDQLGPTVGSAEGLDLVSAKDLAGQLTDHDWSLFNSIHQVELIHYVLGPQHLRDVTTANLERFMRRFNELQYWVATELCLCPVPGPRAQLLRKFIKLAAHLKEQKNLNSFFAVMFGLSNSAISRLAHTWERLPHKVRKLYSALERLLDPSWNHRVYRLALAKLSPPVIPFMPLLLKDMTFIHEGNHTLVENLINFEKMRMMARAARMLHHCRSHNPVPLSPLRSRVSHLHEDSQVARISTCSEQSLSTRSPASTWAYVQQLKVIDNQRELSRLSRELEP
Method in brief: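 Nucleotide exchange uses 100 nM EPAC1, 250 nM RAP1B-BODIPY-GDP and 50 uM GDP, with compounds in a concentration-titration series. After 5 min at room temperature, fluorescence (480 nm ex/540 nm em) is read every 5 min for 30 min. Data are normalized to control ATA and DMSO.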

[2] = biological target: Rap guanine nucleotide exchange factor 3 (Homo sapiens) (UniProt O95398); test: Confirmatory qHTS for agonist of cAMP-regulated guanine nucleotide exchange factor 3 (EPAC1) (AID 1645881); note: nearly all actives have a fitted effect of over 75% in size; note: potency is the fitted concentration of half-maximal effect
[3] = biological target: Rap guanine nucleotide exchange factor 4 (Homo sapiens) (UniProt Q8WZA2); test: Confirmatory qHTS for agonist of cAMP-regulated guanine nucleotide exchange factor 4 (EPAC2) (AID 1645884);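 note: nucleotide exchange releases bodipy-GDP from Rap1 and this lowers its fluorescence; nearly all actives have a fitted effect of over 65% in size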; note: potency is the fitted concentration of half-maximal effect
Sequence of Rap guanine nucleotide exchange factor 4 (Homo sapiens) (Q8WZA2 whole entry, looked up): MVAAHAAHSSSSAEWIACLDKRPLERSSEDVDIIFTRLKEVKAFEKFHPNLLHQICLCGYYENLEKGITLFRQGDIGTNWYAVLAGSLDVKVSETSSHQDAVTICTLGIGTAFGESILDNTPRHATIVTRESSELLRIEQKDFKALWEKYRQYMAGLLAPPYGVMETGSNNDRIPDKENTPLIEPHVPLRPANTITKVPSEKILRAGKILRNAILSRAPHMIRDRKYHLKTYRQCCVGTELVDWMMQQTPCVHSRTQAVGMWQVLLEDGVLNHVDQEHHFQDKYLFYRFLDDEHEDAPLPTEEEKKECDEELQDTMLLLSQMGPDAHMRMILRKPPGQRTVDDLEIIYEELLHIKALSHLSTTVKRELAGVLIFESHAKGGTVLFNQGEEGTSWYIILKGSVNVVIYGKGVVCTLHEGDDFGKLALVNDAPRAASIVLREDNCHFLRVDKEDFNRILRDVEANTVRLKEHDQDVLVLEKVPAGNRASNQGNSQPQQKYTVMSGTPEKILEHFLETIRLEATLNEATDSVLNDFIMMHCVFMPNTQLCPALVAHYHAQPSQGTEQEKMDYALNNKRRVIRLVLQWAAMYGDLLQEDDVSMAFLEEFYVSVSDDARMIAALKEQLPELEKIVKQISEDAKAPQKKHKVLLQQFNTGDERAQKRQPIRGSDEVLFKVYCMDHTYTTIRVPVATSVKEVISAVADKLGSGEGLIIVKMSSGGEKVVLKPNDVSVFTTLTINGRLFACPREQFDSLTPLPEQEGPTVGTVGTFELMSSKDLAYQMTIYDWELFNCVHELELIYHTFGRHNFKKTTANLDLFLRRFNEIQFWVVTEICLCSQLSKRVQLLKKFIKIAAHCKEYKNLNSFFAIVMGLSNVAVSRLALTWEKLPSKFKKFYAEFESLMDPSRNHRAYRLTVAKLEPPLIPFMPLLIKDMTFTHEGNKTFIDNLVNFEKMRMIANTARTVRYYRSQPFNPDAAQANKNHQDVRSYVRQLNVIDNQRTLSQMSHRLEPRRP

[4] = biological target: Rap guanine nucleotide exchange factor 4 (Homo sapiens) (UniProt Q8WZA2); test: Confirmatory qHTS for antagonist of cAMP-regulated guanine nucleotide exchange factor 4 (EPAC2) (AID 1645885); note: nearly all actives have a fitted effect of over 25% in size
[5] = biological target: Rap guanine nucleotide exchange factor 3 (Homo sapiens) (UniProt O95398); test: Counterscreen qHTS for agonist of cAMP-regulated guanine nucleotide exchange factor 3 (EPAC1) (AID 1645889); note: nearly all actives have a fitted effect of over 40% in size; note: potency is the fitted concentration of half-maximal effect
Method in brief: (§1)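 Measured: fluorescence of BODIPY-GDP bound to Rap1B, which falls as exchange proceeds. Conditions include 50 uM competing GDP, 5 and 30 min reads, and a later cAMP challenge for antagonist detection.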

[6] = Confirmation and Secondary Assay for Modulators of Hemoglobin Beta Chain Splicing at IVS2 654 locus (AID 910);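 note: per-well total GFP intensity by laser scanning cytometry after 2-day treatment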
Method in brief: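 HeLa cells stably carrying EGFP interrupted by mutant beta-globin IVS2-654 intron (CMV-driven) were treated with compound for 2 days at 37C; corrected splicing was scored as total peak GFP intensity per well (488 nm excitation, 500-520 nm emission).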

[7] = Confirmation and Secondary Assay for Modulators of Hemoglobin Beta Chain Splicing at IVS2 705 locus (AID 930);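 note: HeLa cells stably expressing the EGFP-705 splicing reporter; GFP fluorescence per well restored by corrected splicing of the IVS2-705 intron in EGFP; series mostly up to about 46 µM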
Method in brief: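 Stable HeLa line with EGFP disrupted by mutant beta-globin intron 2 (705). Overnight attachment, then 2 days of compound at 37C, 5% CO2. Signal: peak GFP intensity summed over objects 5-250 µm.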

[8] = biological target: Cytochrome P450 3A4 (Homo sapiens) (UniProt P08684); test: qHTS Assay for Activators of Cytochrome P450 3A4 (AID 885); note: nearly all actives have a fitted effect of over 65% in size
Sequence of Cytochrome P450 3A4 (Homo sapiens) (P08684 whole entry, looked up): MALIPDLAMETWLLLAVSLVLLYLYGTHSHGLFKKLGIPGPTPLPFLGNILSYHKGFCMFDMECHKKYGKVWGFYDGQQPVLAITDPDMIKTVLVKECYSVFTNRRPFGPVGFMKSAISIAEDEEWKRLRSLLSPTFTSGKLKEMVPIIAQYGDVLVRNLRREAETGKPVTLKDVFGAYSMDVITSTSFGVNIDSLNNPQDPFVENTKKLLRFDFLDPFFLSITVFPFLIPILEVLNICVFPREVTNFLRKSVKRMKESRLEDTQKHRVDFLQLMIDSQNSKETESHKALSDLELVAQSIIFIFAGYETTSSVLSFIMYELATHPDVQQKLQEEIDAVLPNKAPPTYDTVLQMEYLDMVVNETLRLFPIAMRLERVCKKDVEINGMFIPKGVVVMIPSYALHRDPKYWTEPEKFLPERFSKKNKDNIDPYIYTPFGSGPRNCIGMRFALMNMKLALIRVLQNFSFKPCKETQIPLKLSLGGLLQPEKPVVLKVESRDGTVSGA
Method in brief: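 Human CYP3A4 (20 nM) with Luciferin-PPXE at 25 uM (its KM) in 200 mM KPO4; 10 min compound preincubation, then NADPH regeneration and 60 min reaction at RT. Luciferin read by luminescence; normalized to 57 uM ketoconazole full inhibition.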

[9] = biological target: Ubiquitin carboxyl-terminal hydrolase 1 (Homo sapiens) (UniProt O94782); test: Inhibitors of USP1/UAF1: Pilot qHTS (AID 504865);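 note: rhodamine fluorescence freed from ubiquitin-rhodamine substrate followed over time; top concentration of the series differs between compounds; nearly all actives have a fitted effect of over 35% in size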
Sequence of Ubiquitin carboxyl-terminal hydrolase 1 (Homo sapiens) (O94782 whole entry, looked up): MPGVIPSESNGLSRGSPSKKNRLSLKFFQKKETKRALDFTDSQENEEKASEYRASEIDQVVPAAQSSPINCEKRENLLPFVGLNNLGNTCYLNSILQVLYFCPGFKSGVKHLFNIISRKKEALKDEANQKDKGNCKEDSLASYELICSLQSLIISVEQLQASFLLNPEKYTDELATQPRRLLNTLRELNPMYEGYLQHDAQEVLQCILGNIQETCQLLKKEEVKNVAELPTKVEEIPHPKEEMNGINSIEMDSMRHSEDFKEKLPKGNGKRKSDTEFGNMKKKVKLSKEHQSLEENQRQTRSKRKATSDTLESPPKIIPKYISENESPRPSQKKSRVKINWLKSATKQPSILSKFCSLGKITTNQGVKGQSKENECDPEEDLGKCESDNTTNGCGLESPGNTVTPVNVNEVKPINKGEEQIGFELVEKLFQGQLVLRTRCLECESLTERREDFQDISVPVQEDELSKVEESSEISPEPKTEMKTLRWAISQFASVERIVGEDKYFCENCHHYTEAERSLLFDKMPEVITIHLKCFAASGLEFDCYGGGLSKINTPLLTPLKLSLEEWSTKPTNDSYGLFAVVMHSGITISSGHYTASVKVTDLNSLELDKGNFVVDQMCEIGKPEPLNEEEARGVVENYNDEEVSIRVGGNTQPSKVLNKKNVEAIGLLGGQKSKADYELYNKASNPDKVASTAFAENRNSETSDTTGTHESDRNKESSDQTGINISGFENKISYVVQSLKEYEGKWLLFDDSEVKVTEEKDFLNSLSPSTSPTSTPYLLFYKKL
Method in brief: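 Deubiquitinase activity followed as kinetic rhodamine fluorescence release from 150 nM Ub-Rho. 1 nM USP1/UAF1 with compound, after 15 min room-temperature preincubation, in HEPES pH 7.8 buffer containing TCEP, EDTA, BSA and Tween-20.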

[10] = biological target: Rap guanine nucleotide exchange factor 3 (Homo sapiens) (UniProt O95398); test: Counterscreen qHTS for antagonist of cAMP-regulated guanine nucleotide exchange factor 3 (EPAC1) (AID 1645888);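 note: fluorescence loss as bound BODIPY-GDP is released from Rap1B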
Method in brief: as §1

Measured: Potency

Nc1ccc(-c2c3ccc(=O)cc-3oc3cc(O)ccc23)c(C(=O)O)c1
inactive: [1] | [4]
active: [2] 100 µM | [3] 100 µM | [5] 31.6 µM

COC(=O)C(C)N(C(=O)c1ccc(Cl)cc1)c1c(C)cccc1C (configuration not stated)
inactive: [1] | [2] | [3] | [4] | [5]

CC(CN(C)C)CN1c2ccccc2Sc2ccccc21 (configuration not stated)
inactive: [6] | [7]

COc1cccc(OCCOc2ccc(/C=C3\C(=N)N4N=C(S(C)(=O)=O)SC4=NC3=O)cc2OC)c1
inactive: [2] | [3] | [4] | [5]
active: [1] 37.9 µM

CC1(C)CC2C1CCC1(C)OC1CCC2(C)O (configuration not stated)
inactive: [8] | [6] | [7] | [9]

CC(=O)c1ccc(N2CCN(C(=O)C3CCCN(S(=O)(=O)c4c(C)[nH]c(=O)[nH]c4=O)C3)CC2)cc1 (configuration not stated)
inactive: [1] | [2] | [3] | [4] | [5]

Fc1cccc(Cc2c(-c3ccccc3)nc3ccc(Cl)cn23)c1
inactive: [1] | [2] | [3] | [4] | [10] | [5]

Cc1cc(/C=N/NC(N)=S)c(O)c(/C=N/NC(N)=S)c1
active: [2] 44.7 µM | [3] 50.1 µM | [5] 6.31 µM
inactive: [1] | [4]
